Data taken from PubChem BioAssay (EPA / NIEHS).
Activity calls are given as the source filed them. How the source made its calls: active means hit-call score of the fitted dose curve at least 0.9, where 1 is the maximum; inactive means score below 0.9.

Assays:
[1] = read-out: Urokinase-type plasminogen activator receptor (uPAR), PLAUR (gene 5329); test: BSK_4H_uPAR: BioMAP Diversity Plus: 4H Assay for Urokinase-type plasminogen activator receptor (uPAR) Biomarker Activity (AID 2283030); conditions: primary human endothelial cells (HUVEC); actives raise or lower the signal
Method in brief: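 Human umbilical vein endothelial cells in the 4H system, 24 h after chemical dosing. Cell-surface uPAR measured by ELISA, fitted in both directions versus DMSO; cytotoxicity checked by SRB total protein in parallel cultures.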

[2] = read-out: Vascular endothelial growth factor receptor 2 (Homo sapiens) (UniProt P35968); test: BSK_4H_VEGFRII: BioMAP Diversity Plus: 4H Assay for Vascular endothelial growth factor receptor 2 (VEGFR2) Biomarker Activity (AID 2283031); conditions: primary human endothelial cells (HUVEC); actives raise or lower the signal;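 on AC50: cell-surface VEGFR2 protein level quantified by ELISA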
Method in brief: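 Primary human umbilical vein endothelial cells (4H system), 24 h exposure; cell-surface VEGFR2 measured by ELISA. Bidirectional fitting versus DMSO; cytotoxicity checked in parallel by SRB total-protein staining.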

[3] = read-out: Vascular cell adhesion molecule 1 (VCAM1), VCAM1 (gene 7412); test: BSK_4H_VCAM1: BioMAP Diversity Plus: 4H Assay for Vascular cell adhesion molecule 1 (VCAM1) Biomarker Activity (AID 2283033); conditions: primary human endothelial cells (HUVEC); actives raise or lower the signal
Method in brief: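 ELISA read-out of VCAM-1 on human umbilical vein endothelium 24 hours after chemical dosing; gain or loss of signal was fitted relative to DMSO, with sulforhodamine B staining of parallel cultures flagging overt cytotoxicity.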

[4] = read-out: Interferon-gamma inducible Protein 10 (IP10), CXCL10 (gene 3627); test: BSK_BE3C_IP10: BioMAP Diversity Plus: BE3C Assay for Interferon-gamma inducible Protein 10 (IP10) Biomarker Activity (AID 2283034); conditions: primary human bronchial epithelial cells; actives raise or lower the signal
Method in brief: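 Chemical is dosed onto human lung bronchial epithelial primary cells, cultures are incubated 24 h, and IP-10 is then quantified by ELISA. Gain or loss of signal is fitted in both directions relative to DMSO.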

[5] = read-out: Monokine induced gamma interferon (MIG), CXCL9 (gene 4283); test: BSK_BE3C_MIG: BioMAP Diversity Plus: BE3C Assay for Monokine induced gamma interferon (MIG) Biomarker Activity (AID 2283035); conditions: primary human bronchial epithelial cells; actives raise or lower the signal
Method in brief: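 MIG level was determined by ELISA after 24 h chemical treatment of primary human bronchial epithelial cells. Values were fitted bidirectionally with DMSO as the negative control and activity baseline.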

[6] = read-out: Transforming growth factor beta 1 (TGFb1), TGFB1 (gene 7040); test: BSK_BE3C_TGFb1: BioMAP Diversity Plus: BE3C Assay for Transforming growth factor beta 1 (TGFb1) Biomarker Activity (AID 2283036); conditions: primary human bronchial epithelial cells; actives raise or lower the signal
Method in brief: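 Primary human lung bronchial epithelial cells; compound exposure 24 h; TGF-b1 by ELISA; bidirectional fit, DMSO baseline. Parallel SRB total-protein staining for cytotoxicity.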

[7] = read-out: Plasminogen activator inhibitor-1 (PAI1), SERPINE1 (gene 5054); test: BSK_BE3C_PAI1: BioMAP Diversity Plus: BE3C Assay for Plasminogen activator inhibitor-1 (PAI1) Biomarker Activity (AID 2283037); conditions: primary human bronchial epithelial cells; actives raise or lower the signal
Method in brief: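 Primary human lung bronchial epithelial cells; chemical dosing; 24 h; PAI-1 measured by ELISA; bidirectional fit referenced to DMSO as negative control.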

[8] = read-out: urokinase plasminogen activator (uPA), PLAU (gene 5328); test: BSK_BE3C_uPA: BioMAP Diversity Plus: BE3C Assay for urokinase plasminogen activator (uPA) Biomarker Activity (AID 2283038); conditions: primary human bronchial epithelial cells; actives raise or lower the signal
Method in brief: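 Primary human bronchial epithelial cells, uPA measured by ELISA 24 h after dosing. Bidirectional change relative to DMSO; cytotoxicity checked in parallel cultures by sulforhodamine B total-protein staining.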

[9] = read-out: Urokinase-type plasminogen activator receptor (uPAR), PLAUR (gene 5329); test: BSK_BE3C_uPAR: BioMAP Diversity Plus: BE3C Assay for Urokinase-type plasminogen activator receptor (uPAR) Biomarker Activity (AID 2283039); conditions: primary human bronchial epithelial cells; actives raise or lower the signal
Method in brief: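 Human bronchial epithelial primary cells; chemical exposure 24 h; uPAR by ELISA; bidirectional fit vs DMSO control.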

[10] = read-out: Interleukin-6 (IL6), IL6 (gene 3569); test: BSK_CASM3C_IL6: BioMAP Diversity Plus: CASM3C Assay for Interleukin-6 (IL6) Biomarker Activity for (AID 2283040); conditions: primary human coronary artery smooth muscle cells; actives raise or lower the signal
[11] = read-out: Tissue plasminogen activator (tPA), PLAT (gene 5327); test: BSK_BE3C_tPA: BioMAP Diversity Plus: BE3C Assay for Tissue plasminogen activator (tPA) Biomarker Activity (AID 2283041); conditions: primary human bronchial epithelial cells; actives raise or lower the signal
Method in brief: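 Primary human lung bronchial epithelial cultures receive test chemical; after 24 h, tPA is quantified by ELISA, and gain or loss of signal is fitted bidirectionally relative to DMSO baseline.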

[12] = read-out: Interleukin-8 (IL8), CXCL8 (gene 3576); test: BSK_CASM3C_IL8: BioMAP Diversity Plus: CASM3C Assay for Interleukin-8 (IL8) Biomarker Activity (AID 2283042); conditions: primary human coronary artery smooth muscle cells; actives raise or lower the signal;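 further: IL-8 protein level quantified by ELISA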
[13] = read-out: Human Leukocyte Antigen - DR isotype (HLADR), HLA-DRA (gene 3122); test: BSK_CASM3C_HLADR: BioMAP Diversity Plus: CASM3C Assay for Human Leukocyte Antigen - DR isotype (HLADR) Biomarker Activity (AID 2283043); conditions: primary human coronary artery smooth muscle cells; actives raise or lower the signal;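 further: cell-surface HLA-DR protein level quantified by ELISA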
[14] = read-out: Macrophage colony-stimulating factor (MCSF), CSF1 (gene 1435); test: BSK_CASM3C_MCSF: BioMAP Diversity Plus: CASM3C Assay for Macrophage colony-stimulating factor (MCSF) Biomarker Activity (AID 2283044); conditions: primary human coronary artery smooth muscle cells; actives raise or lower the signal;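 further: M-CSF protein amount quantified by ELISA after 24 h exposure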
[15] = read-out: Low-density lipoprotein receptor (LDLR), LDLR (gene 3949); test: BSK_CASM3C_LDLR: BioMAP Diversity Plus: CASM3C Assay for Low-density lipoprotein receptor (LDLR) Biomarker Activity (AID 2283045); conditions: primary human coronary artery smooth muscle cells; actives raise or lower the signal;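 further: LDLR protein level on the cell surface quantified by ELISA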
[16] = read-out: Monocyte Chemoattractant Protein-1 (MCP1), CCL2 (gene 6347); test: BSK_CASM3C_MCP1: BioMAP Diversity Plus: CASM3C Assay for Monocyte Chemoattractant Protein-1 (MCP1) Biomarker Activity (AID 2283046); conditions: primary human coronary artery smooth muscle cells; actives raise or lower the signal;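 further: MCP-1 level quantified by ELISA 24 h after dosing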
[17] = BSK_CASM3C_Proliferation: Cell Proliferation Assessment in the BioMAP Diversity Plus: CASM3C Assay (AID 2283047); conditions: primary human coronary artery smooth muscle cells;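 further: sulforhodamine B total protein stain as relative cell number at 560 nm; sub-confluent cells exposed 48 h before staining; fitted both ways against DMSO so gain or loss of cell number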
[18] = read-out: Monokine induced gamma interferon (MIG), CXCL9 (gene 4283); test: BSK_CASM3C_MIG: BioMAP Diversity Plus: CASM3C Assay for Monokine induced gamma interferon (MIG) Biomarker Activity (AID 2283048); conditions: primary human coronary artery smooth muscle cells; actives raise or lower the signal;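 further: MIG protein level measured by ELISA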
[19] = read-out: serum amyloid A (SAA), SAA1 (gene 6288); test: BSK_CASM3C_SAA: BioMAP Diversity Plus: CASM3C Assay for serum amyloid A (SAA) Biomarker Activity (AID 2283049); conditions: primary human coronary artery smooth muscle cells; actives raise or lower the signal;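 further: SAA protein level quantified by ELISA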

Measured: AC50

CCC(C)(CC)c1cc(NC(=O)c2c(OC)cccc2OC)on1
inactive: [1] | [2] | [3] | [4] | [5] | [6] | [7] | [8] | [9] | [10] | [11] | [12] | [13] | [14] | [15] | [16] | [17] | [18] | [19]

N#Cc1ccc(N(CC(N)=O)CC(F)(F)F)cc1C(F)(F)F
active: [16] 0.335 µM
inactive: [1] | [2] | [3] | [4] | [5] | [7] | [8] | [9] | [10] | [11] | [12] | [13] | [14] | [15] | [17] | [18] | [19]

CCC(C)c1cc([N+](=O)[O-])cc([N+](=O)[O-])c1O (stereo not drawn)
active: [1] 11.5 µM | [2] 8.81 µM | [3] 9.62 µM | [4] 1.87 µM | [7] 1.39 µM | [8] 4.72 µM | [11] 1.28 µM | [13] 14.6 µM | [17] 33.7 µM
inactive: [5] | [9] | [10] | [12] | [14] | [15] | [16] | [18] | [19]

ClC1=C(Cl)[C@]2(Cl)[C@@H]3[C@@H]4C[C@@H]([C@H]5O[C@@H]45)[C@@H]3[C@@]1(Cl)C2(Cl)Cl
active: [19] 0.468 µM
inactive: [1] | [2] | [3] | [4] | [5] | [7] | [8] | [9] | [10] | [11] | [12] | [13] | [14] | [15] | [16] | [18]

Clc1ccc(C(c2ccccc2Cl)C(Cl)(Cl)Cl)cc1 (stereo not drawn)
active: [1] 21.2 µM | [2] 17.2 µM | [13] 17.6 µM | [14] 13.8 µM | [15] 14.3 µM | [16] 23.7 µM | [17] 20.1 µM
inactive: [4] | [5] | [6] | [7] | [8] | [9] | [10] | [11] | [12] | [18]

CCCCCCCCCc1ccc(O)cc1
active: [1] 16.9 µM | [3] 15.8 µM | [4] 13.1 µM | [5] 18.5 µM | [6] 16.4 µM | [7] 15.7 µM | [8] 15.1 µM | [9] 15.7 µM | [10] 27.8 µM | [11] 7.58 µM | [12] 33 µM | [13] 31.4 µM | [14] 34.6 µM | [15] 29.3 µM | [16] 31.8 µM | [17] 16 µM | [18] 36.1 µM | [19] 29.8 µM

CCCCCCCCCC[N+](C)(C)CCCCCCCCCC
active: [1] 6.83 µM | [2] 2.01 µM | [4] 5.48 µM | [5] 8.77 µM | [6] 5.35 µM | [7] 3.71 µM | [8] 5.43 µM | [9] 5.55 µM | [10] 4.9 µM | [11] 3.61 µM | [12] 5.54 µM | [13] 4.72 µM | [14] 3.08 µM | [15] 5.09 µM | [16] 4.41 µM | [17] 2.67 µM | [18] 8.03 µM | [19] 5.46 µM

Cc1cccc(C)c1N
inactive: [1] | [2] | [3] | [4] | [5] | [7] | [8] | [9] | [10] | [11] | [12] | [13] | [14] | [15] | [16] | [17] | [18] | [19]
